Screening data (PubChem BioAssay)
KDM4E inh = JMJD2E (human) inhibition. B2RXH2. JMJD2E catalytic domain, FDH-coupled NADH fluorescence (FDH is formaldehyde dehydrogenase). Potency, µM (doses to about 57.1 µM), hits mostly inhibitors. 230,000 compounds, 1.6% hits; active means well fitted inhibition curve with a large enough effect, not every such curve was filed as active; inconclusive means small, poorly fitted or top-dose-only effect, or another doubt; inactive means no such curve, though single readings can be large or run the other way; further: nearly all actives have a fitted effect of over 50% in size
Target sequence (B2RXH2 1-337 limits assumed): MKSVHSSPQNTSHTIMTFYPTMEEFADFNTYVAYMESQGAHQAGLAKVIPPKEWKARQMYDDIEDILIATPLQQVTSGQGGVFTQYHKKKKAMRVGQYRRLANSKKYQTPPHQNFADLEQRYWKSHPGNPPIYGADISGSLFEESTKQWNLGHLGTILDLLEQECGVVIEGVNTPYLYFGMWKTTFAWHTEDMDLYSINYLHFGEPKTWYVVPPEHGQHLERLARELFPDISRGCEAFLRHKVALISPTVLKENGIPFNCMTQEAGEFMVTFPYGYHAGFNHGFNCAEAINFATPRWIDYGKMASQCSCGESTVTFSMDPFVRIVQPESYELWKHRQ
GALK inh = inhibitors of human galactokinase | 270,000 compounds, 0.007% hits | Potency, µM (series often up to 57.5 µM), actives largely listed as inhibitors | Purified GALK, Kinase-Glo residual ATP luminescence | AID 1868
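Kinase-Glo Plus luminescence measured ATP left after a 1 h room-temperature reaction. The reaction used 5 nM GALK, 100 uM galactose and 35 uM ATP at pH 8.0 (20 mM HEPES, 5 mM MgCl2, 60 mM NaCl, 1 mM DTT, 0.01% BSA).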
Six1-Eya2 inh = inhibitors of human Six1/Eya2 interaction; activity change, % (no concentration beside the values); 360,000 compounds, 0.56% hits; AlphaScreen GST-Six1/His-Eya2 binding, biochemical; stronger effect = lower value; Q15475+O00167; AID 651725; in the data active means activity change below about -65%; inconclusive means mostly about -30% to -63%
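AlphaScreen with GST-Six1 and His-Eya2 (5X mix: 250 nM and 500 nM), glutathione donor and nickel acceptor beads; buffer 50 mM Tris pH 8.0, 300 mM NaCl, 1 mM TCEP; 1 h at 37 C in the dark.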
Eya2 inh = blocks the phosphatase activity of human Eya2. Potency, µM (top dose mostly 76.9 µM), actives largely listed as inhibitors. 330,000 compounds, 0.006% hits. recombinant Eya2, OMFP fluorescence dephosphorylation (OMFP is methylfluorescein phosphate)
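Eya2 (0.2 uM) preincubated 10 min at ambient with compound, then OMFP substrate added at 50 uM; 10 min reaction in 50 mM HEPES pH 7.5, 50 mM NaCl, 5 uM MgCl2, 0.05% BSA, 1 mM DTT. Fluorescence read at Ex 485/Em 525 nm.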
CtBP-E1A inh = CtBP/E1A binding inhibition | 340,000 compounds, 0.49% hits | activity change, % (test concentration not listed) | AlphaScreen GST-E1A/His-CtBP binding, 1536-well; stronger effect = lower value | AID 651724; in the data active means activity change below about -65%; inconclusive means mostly about -30% to -63%
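AlphaScreen with 125 nM GST-E1A and 125 nM His-CtBP (5X stocks) in Tris pH 8.0, 300 mM NaCl, BSA, Tween 20, TCEP. Compounds preincubated 2 h at 37 deg C, then glutathione donor/nickel acceptor beads added for 1 h at 37 deg C in dark.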
Anesthetic bind = candidate novel general anesthetic via apoferritin binding; P02791; apoferritin/1-aminoanthracene competitive binding, fluorescence; Potency, µM (top dose mostly 77.5 µM), usual class: inhibitors; 350,000 compounds, 0.074% hits; AID 485281; further: nearly all actives have a fitted effect of over 20% in size
Target sequence (P02791 2-175 limits assumed): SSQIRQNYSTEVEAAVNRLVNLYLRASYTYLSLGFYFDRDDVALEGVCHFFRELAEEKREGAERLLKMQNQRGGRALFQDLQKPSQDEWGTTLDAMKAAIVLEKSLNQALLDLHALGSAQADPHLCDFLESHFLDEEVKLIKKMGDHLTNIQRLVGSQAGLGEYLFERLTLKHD
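Apoferritin-based anesthetic binding model; compound displacement of fluorescent 1-AMA measured as endpoint fluorescence after 10 minutes at room temperature, scaled to free-ligand and complex controls.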
Numbers stand for hits; i = inactive; ? = inconclusive; nt = no result given; ! = not confirmed by another sample; [ ] = another dose, or the depositor's remark. This is one part of a sample in which hits are shown more often than they occur. Unless noted, the call rests on the fitted dose curve; in most records, active means well fitted curve in the direction sought with a large enough effect; inconclusive means small, poorly fitted or top-dose-only effect, or another doubt; inactive means no such curve, though single readings can be large; an effect the other way counts as inactive or inconclusive.

SMILES	KDM4E inh	GALK inh	Six1-Eya2 inh	Eya2 inh	CtBP-E1A inh	Anesthetic bind
COc1cc2[nH]c(=S)nc(NCC3CCCO3)c2cc1OC (stereo not given)	i	i	-90	?	-87	i
CN1CCN(C(c2cccnc2)c2ccc3cccnc3c2O)CC1 (stereo not given)	i	i	-90.1	i	-81.1	?
NCc1csc(Nc2cc(Oc3ccccc3)ncn2)n1	nt	nt	?	nt	-76.9	nt
CCOC(=O)c1ccc(Nc2nc(C(=O)OCC)nc3ccccc23)cc1	?	i	-78.9	i	-89.5	?
CCOC(=O)c1cnc(-n2[nH]c(C)cc2=O)[nH]c1=O	?	i	-77	i	-92	i
CC1(OC(=O)CCc2ccccc2)C(=O)C=C2C=C(c3ccc(C#N)cc3)N(C3CCCCC3)C=C2C1=O (stereo not given)	28µM!	i	i	i	i	i
COc1cc(/C=N/NC(=O)c2cc(-c3cccn3C)n[nH]2)cc(OC)c1OC	i	i	-67	i	-75	?
CS(=O)(=O)NC(=O)CCC/C=C\C[C@H]1C(=O)C[C@@H](O)[C@@H]1/C=C/[C@@H](O)COc1ccccc1	nt	nt	nt	nt	nt	i
CCc1ccc(Cn2c(CNS(=O)(=O)c3ccc4c(c3)CCCC4)nc3cccnc32)cc1	nt	nt	nt	nt	nt	i
Cc1ccc(NC(=O)Cn2nc(-c3ccccc3Cl)ccc2=O)c(Br)c1	i	i	i	i	i	10µM
CCOc1ccc(-c2noc(CCC(=O)NCCc3ccccc3)n2)cc1OC	nt	i	i	i	-65	i
C#CCOCCOCCOCCNc1nc(N2CCN(C(=O)[C@H](CCC(=O)O)n3cc(C(N)CO)nn3)CC2)nc(N2CCN(C(=O)[C@H](CCC(=O)O)n3cc(C(N)CO)nn3)CC2)n1 (stereo not given in full)	i	i	nt	i	nt	i
CC1=CC(C)(C)N2C(=O)C(=Nc3ccc(O)cc3)c3cccc1c32	13µM	i	?	i	?	i
CCN(CC)c1ccc(NC(=O)C(NS(=O)(=O)c2cccs2)C(C)C)c(C)c1 (stereo not given)	nt	nt	nt	nt	nt	i
CCCN1CCCc2cc(CN(CCCN3CCOCC3)C(=O)Nc3ccc(Cl)c(Cl)c3)ccc21	nt	nt	nt	nt	nt	i
Cc1ccc2nc3nc4ccc[nH]c4cc3c2c1	nt	nt	nt	nt	nt	i[15.3 µM]
COc1cccc(CN(C(=O)c2oc3cc(C)ccc3c2C)C2CCS(=O)(=O)C2)c1 (stereo not given)	nt	nt	nt	nt	nt	i
CN1CCN(C(c2ccc(Br)cc2)c2cc(Cl)c3cccnc3c2O)CC1 (stereo not given)	nt	i	?	i	-89.7	i
Cc1ccc(-c2ccc(=O)n(CC(=O)NCc3ccco3)n2)cc1	i	i	i	i	i	8.91µM
O=C(COC(=O)c1cnc(Cl)c(Cl)c1)Nc1ccc(S(=O)(=O)N2CCCC2)cc1	i	i	-77	i	?	?
Cc1cc(C(=O)N/N=C/c2c(C)[nH]n(-c3ccccc3)c2=O)n[nH]1	nt	i	-90.5	i	-93.8	i
CC1(OC(=O)c2cccs2)C(=O)C=C2C=C3CCCN3C=C2C1=O (stereo not given)	5.6µM	i	i	i	i	i
CCN(CC)CCCN1C=C2C(=O)C(C)(OC(=O)CCc3ccccc3)C(=O)C=C2C=C1c1ccc(C#N)cc1 (stereo not given)	?	i	i	i	nt	i
Cc1ccc(NS(=O)(=O)c2ccc3c(c2)CC(C)N3C(=O)C2CCC2)cc1Cl (stereo not given)	nt	nt	nt	nt	nt	i
Cc1nc(C/C(=N\Nc2ccccc2)c2ccc(O)cc2O)cs1	14µM	i	i	i	i	i
SMILES	KDM4E inh	GALK inh	Six1-Eya2 inh	Eya2 inh	CtBP-E1A inh	Anesthetic bind
CC(=O)SC1CC2=CC(=O)CC[C@@]2(C)C2CC[C@@]3(C)[C@@H](CC[C@@]34CCC(=O)O4)C12 (stereo not given in full)	i	nt	nt	nt	nt	i
O=c1cc(-c2ccc(O)c(O)c2)oc2cc(O)c(C3OC(CO)C(O)C(O)C3O)c(O)c12 (stereo not given)	14µM	i	?	i	i	i
COc1ccc(Oc2nc(-c3ccncc3)nc3ccccc23)cc1	i	i	i	i	i	i
CCOc1ccc(C2C3=C(Nc4nc(N)[nH]c(=O)c42)c2ccccc2C3=O)cc1 (stereo not given)	i	i	-72	i	i	i
Oc1c(Br)cc(Br)cc1/C=N/Nc1ccc(Cl)nn1	nt	i	i	i	i	i
Oc1ccccc1N=Nc1nc(-c2ccccc2)c(-c2ccccc2)[nH]1	i	i	-66.6	i	?	?
O=c1cc(-c2ccc(O)cc2)oc2cc(O)c([C@@H]3O[C@H](CO)[C@@H](O)[C@H](O)[C@H]3O)c(O)c12	nt	nt	i	i	i	i
Clc1ccccc1N=Nc1ccccn1	nt	nt	?	nt	i	nt
